USP17 block: human USP17-like deubiquitinase inhibition; A8MUK1; purified USP17, Ub-rhodamine cleavage fluorescence, 3 h; inhibition, % at 50 µM; 47,000 tested, 6.5% active; AID 1645855
USP30 inh: inhibitors of human USP30 deubiquitinase; 47,000 tested, 5.3% active; Q70CQ3; purified USP30, Ub-rhodamine cleavage fluorescence; inhibition, % at 25 µM
Target sequence (Q70CQ3 whole entry, looked up): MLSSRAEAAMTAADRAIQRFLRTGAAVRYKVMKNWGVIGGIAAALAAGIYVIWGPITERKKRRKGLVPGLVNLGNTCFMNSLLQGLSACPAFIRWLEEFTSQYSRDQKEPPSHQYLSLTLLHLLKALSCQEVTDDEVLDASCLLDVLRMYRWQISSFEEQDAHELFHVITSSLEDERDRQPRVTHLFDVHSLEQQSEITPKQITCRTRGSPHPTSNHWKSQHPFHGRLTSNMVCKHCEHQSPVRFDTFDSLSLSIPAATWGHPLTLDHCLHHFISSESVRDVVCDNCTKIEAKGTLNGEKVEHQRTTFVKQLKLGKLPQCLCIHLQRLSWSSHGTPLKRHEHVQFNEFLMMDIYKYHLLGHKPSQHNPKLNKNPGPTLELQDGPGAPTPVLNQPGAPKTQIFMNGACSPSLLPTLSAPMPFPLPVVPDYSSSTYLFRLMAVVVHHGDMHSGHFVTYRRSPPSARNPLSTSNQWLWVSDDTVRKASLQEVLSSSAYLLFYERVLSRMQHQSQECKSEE
USP8 inh: human USP8 deubiquitinase inhibition | inhibition, % at 20 µM | 47,000 tested, 4.2% active | purified USP8, Ub-rhodamine cleavage fluorescence, 30 min | P40818
A number is an active result. Hits are enriched below; roughly 12% of the tested compounds scored in any of these assays. Rule as the data show it: active = inhibition above about 30%; inactive = the rest.

CCC(C(=O)N1CCc2cc(OC)c(OC)cc2C1COc1ccccc1OC)c1ccccc1 (configuration not stated) was read as USP17 block 31.0, USP30 inh inactive and USP8 inh 58.9.
For CCc1ccc(NC(=O)Cc2nnc3cc(-c4nc(C)no4)ccn23)cc1 the results were USP17 block 55, USP30 inh inactive and USP8 inh 84.
Screening COc1ccc(C(=O)N/C(=C\c2cn(S(=O)(=O)N(C)C)c3ccccc23)C(=O)NCc2ccccc2)cc1OC returned USP17 block inactive, USP30 inh inactive and USP8 inh inactive.
For Cc1ccc(C)c(Cn2nnc3c(=O)[nH]c(C4CCN(S(=O)(=O)c5ccc(S(=O)(=O)NC6CCCCC6)cc5)CC4)nc32)c1 the results were USP17 block inactive, USP30 inh inactive and USP8 inh inactive.
`Cc1ccc(-n2c(Cc3cccc4ccccc34)nnc2SCC(=O)NC2CCS(=O)(=O)C2)c(C)c1` (configuration not stated) gave USP17 block 42, USP30 inh inactive and USP8 inh inactive.
`NCC(=O)N1CCCC2(Cc3ccccc3CN2S(=O)(=O)c2ccccc2)C1` (configuration not stated) gave USP17 block inactive, USP30 inh 43.9 and USP8 inh inactive.
CN1CC(=O)N(C2CCCNC2)Cc2c(NC3CCCCCC3)ncnc21 (configuration not stated) was read as USP17 block inactive, USP30 inh inactive and USP8 inh inactive.
Screening COc1ccc(-c2nc(CNS(=O)(=O)c3ccc(OC)cc3)cs2)cc1 returned USP17 block 49, USP30 inh inactive and USP8 inh inactive.
Cc1ccc(-c2cn3ccsc3n2)cc1 was read as USP17 block inactive, USP30 inh inactive and USP8 inh inactive.
Screening CCn1c(=O)c(C(=O)Nc2ccc(OC)cc2)nc2ccccc21 returned USP17 block inactive and USP8 inh inactive.
Screening CSc1cccc(NC(=O)C2C3C=CC4(O3)C2C(=O)N(CCc2ccccc2)C4C(=O)NC2CCCCC2)c1 (configuration not stated) returned USP17 block inactive, USP30 inh inactive and USP8 inh 57.
For O=C(CC1C(=O)N(Cc2cccnc2)c2nc3ccccc3n21)Nc1ccc(F)cc1 (configuration not stated) the results were USP17 block inactive, USP30 inh inactive and USP8 inh inactive.
CC(C)N1CN=C2NC(c3ccc(N(C)C)cc3)n3c(nc4ccccc43)N2C1 (configuration not stated) was read as USP17 block inactive, USP30 inh inactive and USP8 inh inactive.
For CCn1c(=N)n(CCOc2ccc(F)cc2)c2ccccc21 the results were USP17 block inactive, USP30 inh 39.3 and USP8 inh inactive.
Screening O=C(c1cccnc1)N1C[C@H]2C[C@H]3[C@](C1)(CN(Cc1ccccc1)S3(=O)=O)O2 returned USP17 block inactive, USP30 inh inactive and USP8 inh inactive.
`CNc1nc(C2CCN(S(=O)(=O)c3ccc(C)c(F)c3)C2)nc2c1CN(C(C)=O)CC2` (configuration not stated) gave USP17 block inactive, USP30 inh inactive and USP8 inh inactive.
Cc1ccc(NC(=O)c2cc(-c3ccncc3)n[nH]2)c(C)c1 was read as USP17 block inactive, USP30 inh inactive and USP8 inh inactive.
For O=c1c(-c2nc(C3CC3)no2)cccn1Cc1nc(-c2ccccc2F)no1 the results were USP17 block inactive, USP30 inh inactive and USP8 inh inactive.
Screening CCC(=O)N1CCCC1c1nnc(C(=O)Nc2ccc(C)cc2)s1 (configuration not stated) returned USP17 block inactive, USP30 inh inactive and USP8 inh inactive.
COc1ccc(C(=O)Nc2n[nH]c(C)c2-c2cccc(C)c2)c(OC)c1 was read as USP17 block inactive, USP30 inh 72 and USP8 inh inactive.
For COc1ccc(Br)c(OC)c1C(=O)NC(=O)Nc1c(C(C)C)cccc1C(C)C the results were USP17 block inactive, USP30 inh inactive and USP8 inh inactive.
For O=C1CC(CNS(=O)(=O)c2ccc(Cl)cc2)CN1Cc1ccc(F)cc1 (configuration not stated) the results were USP17 block inactive, USP30 inh inactive and USP8 inh inactive.
Screening COc1cc2c(cc1OC)C(COc1ccccc1OC)N(C(=O)c1ccc3ccccc3c1)CC2 (configuration not stated) returned USP17 block 51.8, USP30 inh inactive and USP8 inh 87.7.
`CCN1CCN(c2ccc(C(=O)OC)cc2NC(=O)/C=C/c2cc(Br)ccc2OC)CC1` gave USP17 block inactive, USP30 inh inactive and USP8 inh inactive.
`COc1ccccc1N(CC(=O)N1CCc2ccccc21)S(=O)(=O)c1ccc(Cl)cc1` gave USP17 block inactive, USP30 inh inactive and USP8 inh inactive.
NC(=O)c1ccc(N2CCN(c3ccccc3O)CC2)c([N+](=O)[O-])c1 was read as USP17 block 31.6, USP30 inh inactive and USP8 inh inactive.
`COc1cccc(NC(=O)Cn2c(-n3nc(C)cc3C)nc3c(c2=O)CCC3)c1` gave USP17 block inactive, USP30 inh inactive and USP8 inh inactive.
Cc1ccc(-c2nc3ccccc3c3nnc(SCC(=O)NC4CC4)n23)cc1 was read as USP17 block inactive, USP30 inh inactive and USP8 inh inactive.
Screening CCOc1ccc(S(=O)(=O)N(CC(=O)NC2CCCCCC2)c2ccccc2)cc1 returned USP17 block inactive, USP30 inh inactive and USP8 inh inactive.
CCCNC(=O)[C@H](Cc1ccccc1)NC(=O)N1CCn2c1nc1ccccc12 was read as USP17 block 40.3, USP30 inh 39.3 and USP8 inh inactive.
For O=C(CSc1ncnc2c1oc1ccccc12)Nc1cccc2ccccc12 the results were USP17 block inactive, USP30 inh inactive and USP8 inh inactive.
For COc1ccc(CNC(=O)c2ncoc2-c2cccc(C)c2)cc1OC the results were USP17 block inactive, USP30 inh inactive and USP8 inh inactive.
Screening Cc1ccc(N2CCC(NS(=O)(=O)Cc3ccccc3)C2=O)cc1C (configuration not stated) returned USP17 block inactive, USP30 inh inactive and USP8 inh inactive.
Screening O=C(COC(=O)c1ccc2c(=O)n3c(nc2c1)CCCCC3)NCC1CCCCC1 returned USP17 block 55, USP30 inh 65 and USP8 inh inactive.
`O=C(Oc1cc(O)cc2c1C[C@@H](OC(=O)c1cc(O)c(O)c(O)c1)[C@@H](c1cc(O)c(O)c(O)c1)O2)c1cc(O)c(O)c(O)c1` gave USP17 block 77.3, USP30 inh inactive and USP8 inh inactive.
Screening COCCCn1c(C(=O)NCc2ccccc2Cl)cc2c(=O)n3ccccc3nc21 returned USP17 block inactive, USP30 inh inactive and USP8 inh inactive.
`CCOC(=O)N1CCN(S(=O)(=O)c2ccc(C(=O)Nc3ccc(Br)cc3)cc2)CC1` gave USP17 block 88, USP30 inh inactive and USP8 inh inactive.
`O=C(c1ccc2ccccc2n1)N1C[C@H]2CC[C@@H](Nc3cnccn3)[C@H]2C1` gave USP17 block inactive, USP30 inh inactive and USP8 inh inactive.
`NC(=O)c1nc(C2CCCCC2)nc2c1[nH]c(=O)n2-c1ccc2c(c1)OCO2` gave USP17 block inactive, USP30 inh inactive and USP8 inh inactive.
For CCN1CCN(c2nc3c(c(=O)[nH]c(=O)n3C)n2CCc2ccc(OC)cc2)CC1 the results were USP17 block inactive, USP30 inh inactive and USP8 inh inactive.
Cc1cc(N2CCC(NC(=O)NCc3ccc(F)cc3)C2=O)ccc1F (configuration not stated) was read as USP17 block 70, USP30 inh inactive and USP8 inh inactive.

Assay outcomes: PubChem, Buhrlage Lab, Dana-Farber Cancer Institute and Novartis Institutes for BioMedical Research (Cambridge, Mass)
